Assay results published in PubChem BioAssay (NCI).
The panel holds about 83,000 compounds, 20% with a hit somewhere; the sample as a whole holds those more often.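 Values shown are percent growth following 48 h exposure of cells in 96-well plates to a single concentration of compound; below 10 was considered active.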 Activity calls are given as the source filed them.

Key:
Test in all cases: NCI-60 one-dose screen, 48 h (100 = growth as untreated, 0 = no growth, -100 = all killed)
Details in all cases: 10 µM unless noted
HCT-15 colon = test system: HCT-15 colon
HT29 colon = test system: HT29 colon
SNB-75 CNS = test system: SNB-75 CNS
SNB-19 CNS = test system: SNB-19 CNS
U251 CNS = test system: U251 CNS
PC-3 prostate = test system: PC-3 prostate
SK-MEL-5 melanoma = test system: SK-MEL-5 melanoma
UACC-62 melanoma = test system: UACC-62 melanoma
LOX IMVI melanoma = test system: LOX IMVI melanoma
SK-MEL-28 melanoma = test system: SK-MEL-28 melanoma
SK-MEL-2 melanoma = test system: SK-MEL-2 melanoma
EKVX NSCLC = test system: EKVX NSCLC
SN12C renal = test system: SN12C renal
UO-31 renal = test system: UO-31 renal
TK-10 renal = test system: TK-10 renal
ACHN renal = test system: ACHN renal
CAKI-1 renal = test system: CAKI-1 renal
A498 renal = test system: A498 renal
CCRF-CEM leukemia = test system: CCRF-CEM leukemia
MOLT-4 leukemia = test system: MOLT-4 leukemia

Measured: growth

C#CCOc1cc(/C=N/Nc2nc(-c3ccc(OC)cc3)cs2)ccc1O
inactive: HCT-15 colon 83.1% | HT29 colon 92.6% | SNB-75 CNS 95.5% | SNB-19 CNS 91.9% | U251 CNS 83.8% | PC-3 prostate 82.2% | SK-MEL-5 melanoma 63.7% | UACC-62 melanoma 70.8% | LOX IMVI melanoma 90.9% | SK-MEL-28 melanoma 97.8% | SK-MEL-2 melanoma 93.3% | EKVX NSCLC 67.8% | SN12C renal 86.8% | UO-31 renal 72.6% | TK-10 renal 94.2% | ACHN renal 90.8% | CAKI-1 renal 77.6% | A498 renal 82.4% | CCRF-CEM leukemia 82.2% | MOLT-4 leukemia 87.3%

COc1cc(C2CC(c3cccc(Nc4ccncc4)c3)=Nc3c(N)ncnc3N2)cc(OC)c1OC (stereo not given)
inactive: HCT-15 colon 88.3% | HT29 colon 98.1% | SNB-75 CNS 83.8% | SNB-19 CNS 93.8% | U251 CNS 77.7% | PC-3 prostate 93.8% | SK-MEL-5 melanoma 93.7% | UACC-62 melanoma 87.3% | LOX IMVI melanoma 91.3% | SK-MEL-28 melanoma 102% | SK-MEL-2 melanoma 92.6% | EKVX NSCLC 87.2% | SN12C renal 93.9% | UO-31 renal 98.5% | TK-10 renal 110% | ACHN renal 95.1% | CAKI-1 renal 85% | A498 renal 87.4% | CCRF-CEM leukemia 73.2% | MOLT-4 leukemia 85.6%

O=C(CSc1nc(-c2ccccc2)cn1-c1ccc(Cl)cc1)c1ccc([N+](=O)[O-])cc1
inactive: HCT-15 colon 76.1% | HT29 colon 56.1% | SNB-75 CNS 93.8% | SNB-19 CNS 90.8% | U251 CNS 93.3% | PC-3 prostate 73.2% | SK-MEL-5 melanoma 80.8% | UACC-62 melanoma 66.2% | LOX IMVI melanoma 96.1% | SK-MEL-28 melanoma 89% | SK-MEL-2 melanoma 86.9% | EKVX NSCLC 92.7% | SN12C renal 86.5% | UO-31 renal 59.7% | TK-10 renal 96.4% | ACHN renal 95.1% | CAKI-1 renal 89% | A498 renal 74.6% | CCRF-CEM leukemia 83.2% | MOLT-4 leukemia 68.4%

CCC(=C(c1ccc(OCCN(CC)CC)cc1)c1ccc(OCCN(CC)CC)cc1)c1ccc(Cl)cc1
active: HCT-15 colon -81% | HT29 colon -68% | SNB-75 CNS -73.6% | SNB-19 CNS -56.1% | U251 CNS -87.8% | PC-3 prostate -50.7% | SK-MEL-5 melanoma -98.2% | UACC-62 melanoma -68.3% | LOX IMVI melanoma -87% | SK-MEL-28 melanoma -86.9% | SK-MEL-2 melanoma -44.9% | SN12C renal -77% | UO-31 renal -81.2% | TK-10 renal -79.3% | ACHN renal -90.2% | CAKI-1 renal -89.4% | CCRF-CEM leukemia -65.3% | MOLT-4 leukemia -60.1%
inactive: EKVX NSCLC 77.1% | A498 renal 43.3%

C=C1C(=O)O[C@H]2[C@H]1CC/C(CNC(=O)/C=C/c1cc(OC)c(OC)c(OC)c1)=C\CC[C@@]1(C)O[C@@H]21
active: HCT-15 colon 1.96% | HT29 colon -66.4% | UACC-62 melanoma -36.3% | LOX IMVI melanoma -88% | SK-MEL-28 melanoma -32.7% | SK-MEL-2 melanoma 3.52% | UO-31 renal -38.2% | TK-10 renal -86.5% | ACHN renal -79.6% | A498 renal -9.24% | CCRF-CEM leukemia -10.6% | MOLT-4 leukemia -26.6%
inactive: SNB-75 CNS 46.9% | SNB-19 CNS 46.9% | U251 CNS 25.9% | PC-3 prostate 37.1% | SK-MEL-5 melanoma 20.6% | EKVX NSCLC 25.3% | SN12C renal 28.1% | CAKI-1 renal 33.9%

C=CCn1c(SCC(=O)Nc2ccc(C(=O)/C=C/c3ccc(Cl)cc3)cc2)nnc1-c1ccc(Cl)c(Cl)c1
inactive: HCT-15 colon 78.8% | HT29 colon 71.6% | SNB-75 CNS 73.9% | SNB-19 CNS 85.3% | U251 CNS 81% | PC-3 prostate 51.8% | SK-MEL-5 melanoma 82.3% | UACC-62 melanoma 62.4% | LOX IMVI melanoma 72.2% | SK-MEL-28 melanoma 101% | SK-MEL-2 melanoma 76.6% | EKVX NSCLC 79.7% | SN12C renal 82.3% | UO-31 renal 54.4% | TK-10 renal 86.2% | ACHN renal 87.7% | CAKI-1 renal 63.5% | A498 renal 83.9% | CCRF-CEM leukemia 52.9% | MOLT-4 leukemia 45.5%

N#Cc1c(-c2ccc(F)cc2)cc(-c2cccc(Cl)c2)[nH]c1=O
inactive: HCT-15 colon 58.1% | HT29 colon 110% | SNB-19 CNS 42.7% | U251 CNS 39.5% | PC-3 prostate 72.7% | SK-MEL-5 melanoma 70.1% | UACC-62 melanoma 40.9% | LOX IMVI melanoma 63.6% | SK-MEL-28 melanoma 83.9% | SK-MEL-2 melanoma 78.6% | EKVX NSCLC 66.9% | SN12C renal 60.3% | UO-31 renal 54.3% | TK-10 renal 54.3% | ACHN renal 49.4% | CAKI-1 renal 52.1% | A498 renal 80.4% | CCRF-CEM leukemia 71.9% | MOLT-4 leukemia 88.3%
active: SNB-75 CNS -25.5%

CC(=O)OCCOc1cc(Cl)c(Cl)cc1Cl
inactive: HCT-15 colon 104% | HT29 colon 103% | SNB-75 CNS 102% | SNB-19 CNS 103% | U251 CNS 99.2% | PC-3 prostate 98.3% | SK-MEL-5 melanoma 99.5% | UACC-62 melanoma 98.3% | LOX IMVI melanoma 101% | SK-MEL-28 melanoma 113% | SK-MEL-2 melanoma 89.9% | EKVX NSCLC 78.4% | SN12C renal 102% | UO-31 renal 89.1% | TK-10 renal 106% | ACHN renal 103% | CAKI-1 renal 96.5% | A498 renal 82.8% | MOLT-4 leukemia 107%
active: CCRF-CEM leukemia -63.4%

CC(=O)O[C@H]1CC[C@@]2(C)C(=CC[C@@H]3[C@@H]2CC[C@]2(C)C(Cl)=C(c4nc5ccc(Cl)cn5c4NC(C)(C)C)C[C@@H]32)C1
inactive: HCT-15 colon 100% | HT29 colon 102% | SNB-75 CNS 76.4% | SNB-19 CNS 85.1% | U251 CNS 88.5% | PC-3 prostate 82.9% | SK-MEL-5 melanoma 95.2% | UACC-62 melanoma 73.6% | LOX IMVI melanoma 89.8% | SK-MEL-28 melanoma 94.4% | SK-MEL-2 melanoma 99.9% | EKVX NSCLC 88.1% | SN12C renal 97.7% | UO-31 renal 86.6% | TK-10 renal 89.3% | ACHN renal 92.1% | CAKI-1 renal 65.1% | A498 renal 92.8% | CCRF-CEM leukemia 92.3% | MOLT-4 leukemia 101%

CN(C)C(=S)NN=C(c1ccccn1)c1ccccn1
active: SNB-75 CNS -22.2% | SK-MEL-5 melanoma -19.8% | UACC-62 melanoma 9.88% | LOX IMVI melanoma 8.85% | EKVX NSCLC -15.7% | TK-10 renal 6.04% | A498 renal -11% | CCRF-CEM leukemia -34.3% | MOLT-4 leukemia -2.95%
inactive: HCT-15 colon 37.3% | HT29 colon 27.9% | SNB-19 CNS 32.7% | U251 CNS 18.1% | PC-3 prostate 37.7% | SK-MEL-28 melanoma 30.7% | SK-MEL-2 melanoma 13.4% | SN12C renal 28.5% | UO-31 renal 20.7% | ACHN renal 16.8% | CAKI-1 renal 30%

CCOC(=O)C1=C(c2ccccc2)N=C2SC=C(c3cccc([N+](=O)[O-])c3)N2C1c1ccc(O)cc1 (stereo not given)
inactive: HCT-15 colon 97.7% | HT29 colon 105% | SNB-75 CNS 91.4% | SNB-19 CNS 97% | U251 CNS 96.6% | PC-3 prostate 94.8% | SK-MEL-5 melanoma 97.7% | UACC-62 melanoma 92.7% | LOX IMVI melanoma 95.4% | SK-MEL-28 melanoma 104% | SK-MEL-2 melanoma 96.7% | EKVX NSCLC 99.3% | SN12C renal 96% | UO-31 renal 91% | TK-10 renal 104% | ACHN renal 106% | CAKI-1 renal 94.3% | A498 renal 78.9% | CCRF-CEM leukemia 98.1% | MOLT-4 leukemia 111%

COc1ccc(/C=N\NC(=O)c2ccc3nc(-c4ccc(Cl)cc4)[nH]c3c2)cc1
active: U251 CNS 7.96% | PC-3 prostate -4.4% | LOX IMVI melanoma 0.882% | SN12C renal 6.24%
inactive: HCT-15 colon 57.5% | HT29 colon 21.9% | SNB-75 CNS 91.9% | SNB-19 CNS 24.2% | SK-MEL-5 melanoma 33.7% | UACC-62 melanoma 30.9% | SK-MEL-28 melanoma 12.5% | SK-MEL-2 melanoma 64.1% | EKVX NSCLC 29.4% | UO-31 renal 81.9% | TK-10 renal 39.1% | ACHN renal 21.9% | CAKI-1 renal 60.5% | A498 renal 66.6% | CCRF-CEM leukemia 65.3% | MOLT-4 leukemia 68.2%

COc1cc(C(=O)n2nc(NCCCc3ccccc3)c3cc(N)ccc32)cc(OC)c1OC
inactive: HCT-15 colon 90.8% | HT29 colon 91.8% | SNB-75 CNS 85.2% | SNB-19 CNS 101% | U251 CNS 100% | PC-3 prostate 79% | SK-MEL-5 melanoma 89.4% | UACC-62 melanoma 92.2% | LOX IMVI melanoma 79.9% | SK-MEL-28 melanoma 96.4% | SK-MEL-2 melanoma 87.6% | EKVX NSCLC 87.3% | SN12C renal 99.3% | UO-31 renal 68.6% | TK-10 renal 97.7% | ACHN renal 91.3% | CAKI-1 renal 92.6% | A498 renal 88.7% | CCRF-CEM leukemia 69.4% | MOLT-4 leukemia 78.6%

CC1(C)CCC[C@]23C(=O)O[C@](O)(C(=O)C4=C[C@@](C)(/C=C/CCCc5ccc6ccc7cccc8ccc5c6c78)CC[C@@]42O)[C@@H]13
active: HCT-15 colon -69.3% | HT29 colon -69.5% | SNB-75 CNS -78.8% | SNB-19 CNS -95.5% | U251 CNS -85.5% | PC-3 prostate -48.8% | SK-MEL-5 melanoma -96.3% | UACC-62 melanoma -75.5% | LOX IMVI melanoma -85.5% | SK-MEL-28 melanoma -86.6% | SK-MEL-2 melanoma -61.8% | EKVX NSCLC -84.9% | SN12C renal -94.4% | UO-31 renal -97.1% | TK-10 renal -88.7% | ACHN renal -100% | CAKI-1 renal -98.5% | A498 renal -87.9% | CCRF-CEM leukemia 0.0961% | MOLT-4 leukemia 9.46%

O=C(c1ccc(F)cc1)C1CCN(CCn2c(=O)[nH]c3ccccc3c2=O)CC1
inactive: HCT-15 colon 105% | HT29 colon 98.4% | SNB-75 CNS 92.6% | SNB-19 CNS 110% | U251 CNS 101% | PC-3 prostate 87.4% | SK-MEL-5 melanoma 94.2% | UACC-62 melanoma 102% | LOX IMVI melanoma 98.7% | SK-MEL-28 melanoma 108% | SK-MEL-2 melanoma 106% | EKVX NSCLC 89.3% | SN12C renal 105% | UO-31 renal 64.6% | TK-10 renal 105% | ACHN renal 94.8% | CAKI-1 renal 84.2% | A498 renal 118% | CCRF-CEM leukemia 101% | MOLT-4 leukemia 95.5%
